# Measured values published in PubChem BioAssay (EPA / NIEHS).
# Records with an inconclusive call do not appear. The source made the active and inactive calls. The calls were made as follows, unless noted: active = hit-call score of the fitted dose curve at least 0.9, where 1 is the maximum; inactive = score below 0.9.
# Experiments:
# [1] = CCTE_Shafer_MEA_acute_spike_number: CCTE's Neural Acute Assay for Total Number of Spikes, Shafer Lab (AID 2284008);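 as to AC50: curve fitted for decrease in spike count so AC50 reflects inhibitors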
# How it was run: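 Rat cortical cultures, DIV 13/15, 37 C. 40 min baseline rec, cpd 0.03-40 uM, 40 min post-dose rec. Band-pass 300-5000 Hz, spike threshold 8x rms; % change in spike count per well, DMSO neg ctrl, loss-of-signal fit.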
# [2] = CCTE_Harrill_HTTr_Viability_MCF7: CCTE's 6-hour Cell Viability Assessment for the High-Throughput Transcriptomics (HTTr) Platform, in MCF-7 cells cultured in DMEM + 10% fetal bovine serum, Harrill Lab (AID 2284010)
# How it was run: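 Eight-point concentration series, six-hour exposure. Propidium iodide exclusion imaged to assess membrane integrity as a cytotoxicity readout; bidirectional fitting was done with DMSO as negative control and activity baseline.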
# [3] = CCTE_Shafer_MEA_acute_burst_number: CCTE's Neural Acute Assay for Single-Electrode Bursts, Shafer Lab (AID 2284013)
# How it was run: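 Burst totals were derived with adaptive spike detection (8x rms threshold) on filtered signals from rat cortical cultures; change relative to pre-treatment baseline after 40-min compound exposure (0.03-40 uM) was fitted in the negative direction against DMSO.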
# [4] = CCTE_Shafer_MEA_acute_burst_duration_mean: CCTE's Neural Acute Assay for Mean Burst Duration, Shafer Lab (AID 2284014);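 also: hits are decreases in mean burst duration relative to DMSO controls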
# How it was run: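 Acute exposure of mature rat cortical networks (DIV 13 or 15) grown on microelectrode arrays to 0.03-40 uM compound. Mean burst duration compared with the 40-min pre-dose baseline over a 40-min post-dose recording at 37 C.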
# [5] = CCTE_Shafer_MEA_acute_per_burst_spike_number_mean: CCTE's Neural Acute Assay for Average Number of Spikes Per Burst, Shafer Lab (AID 2284015);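 also: hits are decreases in mean spikes per burst versus baseline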
# How it was run: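 Percent change in mean spikes per single-electrode burst is compared between a 40 min baseline and a 40 min recording with compound (0.03-40 uM). Cultures were rat cortical neurons on MEA plates at DIV 13 or 15, recorded at 37 C, with DMSO as the negative control.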
# [6] = CCTE_Shafer_MEA_acute_interburst_interval_mean: CCTE's Neural Acute Assay for Mean Interburst Interval, Shafer Lab (AID 2284016);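 also: percent change of mean interburst interval versus each well's own pre-dose baseline; curves fitted for decrease in interburst interval relative to DMSO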
# How it was run: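 Percent change in mean single-electrode interburst interval was calculated per well from 40 min recordings before and after compound (0.03-40 uM). Recordings were made at 37 C on rat cortical cultures at DIV 13 or 15, with spikes detected at 8x rms threshold.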
# [7] = CCTE_Shafer_MEA_acute_burst_percentage_mean: CCTE's Neural Acute Assay for Percentage of Spikes in a Burst, Shafer Lab (AID 2284017);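 as to AC50: curve fitted for loss of signal so potency reflects decreased burst percentage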
# How it was run: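 Well-level mean burst percentage from a 40-min recording after compound (0.03-40 uM) expressed as percent change from a 40-min baseline at 37C. Cultures: primary rat cortical neurons on MEA, dosed on DIV 13 or 15; fitted downward relative to DMSO.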
# [8] = CCTE_Shafer_MEA_acute_per_network_burst_spike_number_mean: CCTE's Neural Acute Assay for Average Number of Spikes in a Network Burst, Shafer Lab (AID 2284019);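 as to AC50: curve fitted for loss of signal so actives reduce spikes per network burst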
# How it was run: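 Acute exposure of rat primary cortical networks (DIV 13/15) on MEAs; adaptive spike detection at 8x rms noise, 37 C. Percent change in spikes per network burst after 40 min with compound (0.03-40 uM), negative direction vs DMSO.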
# [9] = CCTE_Shafer_MEA_acute_per_network_burst_spike_number_std: CCTE's Neural Acute Assay for Standard Deviation of Number of Spikes in a Network Burst, Shafer Lab (AID 2284020);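 also: fitted for decrease in spike-number SD versus DMSO so actives lower it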
# How it was run: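 Acute MEA exposure, rat cortical neurons, 0.03-40 uM. Per-well % change versus own baseline; DMSO as negative control.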
# [10] = CCTE_Shafer_MEA_acute_per_network_burst_electrodes_number_mean: CCTE's Neural Acute Assay for Mean Number of Electrodes in a Network Burst, Shafer Lab (AID 2284021);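 also: curves fitted for decreases only so hits reduce electrodes per burst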
# How it was run: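 Readout: % change in mean electrodes active per network burst, post- vs pre-treatment, each well. Spikes detected at 8x rms noise after 300-5000 Hz band-pass; rat cortical cultures, DIV 13/15, compounds 0.03-40 uM, DMSO baseline.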
# [11] = CCTE_Shafer_MEA_acute_network_burst_percentage: CCTE's Neural Acute Assay for Percentage of Network Bursts, Shafer Lab (AID 2284022);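 also: curves fitted for loss so actives lower network burst percentage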;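 as to outcome: rat primary cortical neuron networks on multiwell MEA recorded 40 min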
# How it was run: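 Rat cortical cultures, DIV 13/15; 20 min equilibration, 40 min baseline, compound 0.03-40 uM, 40 min recording, 37 C. Spikes: 300-5000 Hz band-pass, threshold 8x rms noise. Readout: % change in network-burst spike fraction; loss direction vs DMSO.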
# [12] = CCTE_Shafer_MEA_acute_cross_correlation_area: CCTE's Neural Acute Assay for Area of Cross Correlation, Shafer Lab (AID 2284024);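 also: area under pooled inter-electrode spike cross-correlation near zero lag as percent change from own baseline; curves fitted for loss of cross-correlation area so actives lower synchrony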;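 as to outcome: rat primary cortical neuron networks on 48-well MEA at DIV 13 or 15 with 40 min exposure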
# How it was run: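 Rat cortical cultures, DIV 13/15, MEA; spikes detected at 8x rms noise (300-5000 Hz band-pass). Compound 0.03-40 uM, ≥3 wells each. Readout: % change in pooled inter-electrode cross-correlation area vs own baseline; DMSO negative control.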
# [13] = CCTE_Shafer_MEA_acute_cross_correlation_HWHM: CCTE's Neural Acute Assay for Cross Correlation at Half Width at Half Maximum, Shafer Lab (AID 2284026);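 also: percent change per well from pre-dose baseline in spike cross-correlogram half width; hits are a decrease in cross-correlogram half width relative to DMSO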;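 as to outcome: spontaneous network firing of rat primary cortical neurons on multiwell microelectrode arrays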
# How it was run: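 Read-out: half width at half maximum of action-potential cross-correlogram, percent change versus pre-treatment baseline, fitted in loss direction against DMSO. Rat cortical cultures, DIV 13 or 15, dosed 0.03-40 uM, 40-min recordings at 37 C.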
# [14] = CCTE_Shafer_MEA_acute_synchrony_index: CCTE's Neural Acute Assay for Synchrony, Shafer Lab (AID 2284027);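 also: network synchrony index of spontaneous spiking in primary rat cortical neurons on MEAs; fitted for loss of signal so actives lower synchrony relative to DMSO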
# How it was run: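 Acute exposure of rat primary cortical neurons (DIV 13 or 15) at 0.03-40 uM. Synchrony index, 40 min before vs after, as % change relative to DMSO control.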
# [15] = CCTE_Harrill_HTTr_Apoptosis_MCF7: CCTE's 6-hour Apoptosis Assessment for the High-Throughput Transcriptomics (HTTr) Platform, in MCF-7 cells cultured in DMEM + 10% fetal bovine serum, Harrill Lab (AID 2284011)
# How it was run: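 Read-out: CellEvent Caspase 3/7 Green signal by high content imaging, gain-of-signal indicating apoptosis. MCF-7 cells, DMEM + 10% FBS, eight-point dilution series, 6 h exposure. Curves fitted bidirectionally relative to DMSO negative control.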
# [16] = CCTE_Harrill_HTTr_CellCount_MCF7: CCTE's Cell Proliferation Assessment for the High-Throughput Transcriptomics (HTTr) Platform, Harrill Lab (AID 2284012; active = hit-call score of the fitted dose curve at least 0.9, where 1 is the maximum;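 also: count of Hoechst-stained nuclei per well by high-content imaging in MCF-7 cells; cells exposed to compound for six hours; intended direction is loss of nuclei count meaning fewer cells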)
# How it was run: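 For this full-screen endpoint, MCF-7 cultures received eight compound dilutions for six hours. Well nuclei counts from Hoechst imaging were analyzed relative to DMSO.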
compound,measurement,setting,value
CC(C)OC(=O)Nc1cccc(Cl)c1,AC50,[1],10.2 µM (active)
same,outcome,[2],inactive
same,outcome,[3],inactive
same,outcome,[4],inactive
same,outcome,[5],inactive
same,outcome,[6],inactive
same,AC50,[7],20 µM (active)
same,outcome,[8],inactive
same,AC50,[9],25.2 µM (active)
same,AC50,[10],20 µM (active)
same,AC50,[11],20 µM (active)
same,outcome,[12],inactive
same,AC50,[13],20 µM (active)
same,AC50,[14],20 µM (active)
C[C@H]1[C@H](c2ccc(Cl)cc2)SC(=O)N1C(=O)NC1CCCCC1,AC50,[1],13 µM (active)
same,outcome,[2],inactive
same,AC50,[3],10.3 µM (active)
same,AC50,[4],20 µM (active)
same,AC50,[5],17.2 µM (active)
same,AC50,[6],28.7 µM (active)
same,AC50,[7],19.8 µM (active)
same,AC50,[8],9.24 µM (active)
same,AC50,[9],20 µM (active)
same,outcome,[10],inactive
same,outcome,[11],inactive
same,outcome,[12],inactive
same,AC50,[13],23.5 µM (active)
same,AC50,[14],20 µM (active)
OCCOc1ccccc1,outcome,[2],inactive
same,outcome,[15],inactive
ClC1C(Cl)C(Cl)C(Cl)C(Cl)C1Cl (centres undefined),AC50,[1],20 µM (active)
same,outcome,[2],inactive
same,outcome,[16],inactive
same,outcome,[3],inactive
same,AC50,[4],20 µM (active)
same,AC50,[5],1.62 µM (active)
same,outcome,[6],inactive
same,AC50,[7],1.53 µM (active)
same,AC50,[8],1.23 µM (active)
same,outcome,[9],inactive
same,AC50,[10],1.1 µM (active)
same,AC50,[12],9.69 µM (active)
same,outcome,[13],inactive
same,AC50,[14],1.22 µM (active)
O=C(O)C(F)(F)C(F)(F)C(F)(F)C(F)(F)C(F)(F)C(F)(F)C(F)(F)F,outcome,[2],inactive
same,outcome,[16],inactive
O=C(Nc1ccccc1)Nc1cnns1,outcome,[2],inactive
same,outcome,[16],inactive
CNC(=O)/C=C(\C)OP(=O)(OC)OC,outcome,[1],inactive
same,outcome,[2],inactive
same,outcome,[3],inactive
same,outcome,[4],inactive
same,outcome,[5],inactive
same,outcome,[6],inactive
same,outcome,[7],inactive
same,outcome,[8],inactive
same,outcome,[9],inactive
same,outcome,[10],inactive
same,outcome,[11],inactive
same,outcome,[12],inactive
same,outcome,[13],inactive
same,outcome,[14],inactive
CNC(=O)Oc1cccc(N=CN(C)C)c1,outcome,[2],inactive
same,outcome,[16],inactive
CNC(=O)Oc1ccccc1OC(C)C,outcome,[2],inactive
CN1CSC(=S)N(C)C1,outcome,[2],inactive
same,outcome,[16],inactive
N#CN,outcome,[1],inactive
same,outcome,[2],inactive
same,outcome,[3],inactive
same,outcome,[4],inactive
same,outcome,[5],inactive
same,outcome,[6],inactive
same,outcome,[7],inactive
same,outcome,[8],inactive
same,outcome,[9],inactive
same,outcome,[10],inactive
same,outcome,[11],inactive
same,outcome,[12],inactive
same,outcome,[13],inactive
same,outcome,[14],inactive
CCCN(CCC)c1c([N+](=O)[O-])cc(C(F)(F)F)cc1[N+](=O)[O-],AC50,[1],8.55 µM (active)
same,outcome,[2],inactive
same,outcome,[3],inactive
same,outcome,[4],inactive
same,outcome,[5],inactive
same,AC50,[6],4.23 µM (active)
same,AC50,[7],5.5 µM (active)
same,outcome,[8],inactive
same,outcome,[9],inactive
same,AC50,[10],8.36 µM (active)
same,AC50,[11],20 µM (active)
same,outcome,[12],inactive
same,outcome,[13],inactive
same,outcome,[14],inactive
O=S(=O)(O)C(F)(F)C(F)(F)C(F)(F)C(F)(F)C(F)(F)C(F)(F)C(F)(F)C(F)(F)F,outcome,[1],inactive
same,outcome,[2],inactive
same,outcome,[16],inactive
same,outcome,[3],inactive
same,outcome,[4],inactive
same,outcome,[5],inactive
same,outcome,[6],inactive
same,outcome,[7],inactive
same,outcome,[8],inactive
same,outcome,[9],inactive
same,outcome,[10],inactive
same,outcome,[11],inactive
same,outcome,[12],inactive
same,outcome,[13],inactive
same,outcome,[14],inactive
COP(=O)(OC)OC=C(Cl)Cl,outcome,[2],inactive
COc1nn(CSP(=S)(OC)OC)c(=O)s1,outcome,[2],inactive
same,outcome,[16],inactive
CCc1ccc(C(=O)NN(C(=O)c2cc(C)cc(C)c2)C(C)(C)C)cc1,outcome,[2],inactive
